CtBP-E1A blk: blocks the CtBP interaction with E1A; AlphaScreen GST-E1A/His-CtBP binding, 1536-well; stronger effect = lower value; activity change, % (no concentration beside the values); hit rate 0.49% among 340,000; in the data active means activity change below about -65%; inconclusive means mostly about -30% to -63%
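Protein mix (5X: 125 nM each GST-E1A, His-CtBP) was incubated with pinned compound 2 h at 37 deg C in dark, in 50 mM Tris pH 8.0 buffer with 300 mM NaCl. Glutathione donor and nickel acceptor beads followed; AlphaScreen signal read after 1 h.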
TDP1 block: blocks human tyrosyl-DNA phosphodiesterase 1. hit rate 0.28% among 350,000. recombinant TDP1, AlphaScreen DNA substrate cleavage. Potency, µM (titrated, usually from 130 µM), inactives show top-dose activity change, negative = inhibition, actives largely listed as inhibitors; further: potency means the concentration at half of the fitted maximal effect; nearly all actives have a fitted effect of over 40% in size
Target sequence (Q9NUW8 whole entry, looked up): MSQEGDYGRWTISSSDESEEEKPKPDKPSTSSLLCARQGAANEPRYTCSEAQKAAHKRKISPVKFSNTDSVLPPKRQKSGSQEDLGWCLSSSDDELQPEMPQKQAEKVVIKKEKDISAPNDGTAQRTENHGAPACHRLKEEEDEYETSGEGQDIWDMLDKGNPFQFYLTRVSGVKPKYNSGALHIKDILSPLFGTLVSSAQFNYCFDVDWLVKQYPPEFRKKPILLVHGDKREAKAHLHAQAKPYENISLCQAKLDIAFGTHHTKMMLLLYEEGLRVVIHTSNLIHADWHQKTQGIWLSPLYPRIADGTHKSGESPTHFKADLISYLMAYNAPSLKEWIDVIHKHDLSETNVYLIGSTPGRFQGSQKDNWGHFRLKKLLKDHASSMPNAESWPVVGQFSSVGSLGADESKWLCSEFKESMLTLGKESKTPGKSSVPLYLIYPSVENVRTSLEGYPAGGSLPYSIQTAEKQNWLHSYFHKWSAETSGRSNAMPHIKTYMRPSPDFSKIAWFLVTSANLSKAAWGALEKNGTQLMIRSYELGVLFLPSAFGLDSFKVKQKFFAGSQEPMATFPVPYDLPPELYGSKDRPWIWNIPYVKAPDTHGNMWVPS
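Steps: enzyme plus compound, 15 min RT; add biotin/phosphotyrosine-FITC oligonucleotide (15 nM final), react 5 min; add donor/acceptor beads (10 ug/ml final), 10 min; read AlphaScreen. Tdp1 at 1 nM final.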
DT40 TDP1 CPT: growth inhibition of DT40 Tdp1-/-;hTDP1 cells with camptothecin (screen for TDP1 inhibitors); chicken DT40 Tdp1-/-;hTDP1 cells + 20 nM CPT, ATP luminescence, 48 h; hit rate 12% among 420,000; Potency, µM (titrated, usually from 46.2 µM), without a hit: at the highest dose activity change, negative = growth inhibition, most hits filed as inhibitors; further: potency means the concentration at half of the fitted maximal effect; nearly all actives have a fitted effect of over 55% in size
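Chicken DT40 Tdp1-/- cells stably complemented with human TDP1 were seeded at 400 cells/well in medium containing 20 nM camptothecin, exposed to pin-transferred compounds, and grown at 37 °C for at least 48 hr. Viability was read as ATP luminescence.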
DT40 TDP1 no CPT: qHTS for Inhibitors of human tyrosyl-DNA phosphodiesterase 1 (TDP1): qHTS in cells in absence of CPT. hit rate 15% among 420,000. DT40 Tdp1-/- hTDP1 cells, no CPT, ATP luminescence, 48 h. Potency, µM (series often up to 46.2 µM), inactives show at the highest dose activity change, negative = growth inhibition, usual class: inhibitors; further: potency means the concentration at half of the fitted maximal effect; nearly all actives have a fitted effect of over 55% in size
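Stably hTDP1-transfected Tdp1-null chicken DT40 cells were treated with library compounds minus camptothecin and grown for at least 48 hr at 37 °C, after which cellular ATP was quantified by luminescence.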
Six1-Eya2 blk: Six1/Eya2 interaction inhibition; AID 651725; AlphaScreen GST-Six1/His-Eya2 binding, biochemical; stronger effect = lower value; activity change, % (no concentration beside the values); hit rate 0.56% among 360,000; in the data active means activity change below about -65%; inconclusive means mostly about -30% to -63%
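Compounds are tested against tagged Six1 and Eya2 proteins bridged by glutathione donor and nickel acceptor beads; after a one-hour incubation at 37 °C without light, AlphaScreen emission is recorded.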
IL1B secr inh: blocks inflammasome-driven IL-1 beta release; hit rate 4.7% among 360,000; activity change, % at 57.5 µM; AID 743279; THP-1 LPS/ATP IL-1B secretion, AlphaLISA, 16 h; stronger effect = lower value; in the data active means activity change below about -50%; inconclusive means mostly about -30% to -49%
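Secreted IL-1B measured by AlphaLISA bead assay after 16 h compound exposure of THP-1 cells; compounds (final up to 57.5 uM) added 1 h before LPS (250 ng/mL) and ATP (1.25 mM) stimulation; lower signal means less secretion.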
* hit, by the source's call; u = inconclusive; x = no result given; ! = a repeat was not active; [ ] = remark or other dose. Sampled rows, rich in hits. Any-hit rate of the full collection: about 18%. Unless noted, the call rests on the fitted dose curve; in most records, active means well fitted curve in the direction sought with a large enough effect; inconclusive means small, poorly fitted or top-dose-only effect, or another doubt; inactive means no such curve, though single readings can be large; an effect the other way counts as inactive or inconclusive. On the % scale 0 is the no-effect control and ±100 the full control effect.

SMILES	CtBP-E1A blk	TDP1 block	DT40 TDP1 CPT	DT40 TDP1 no CPT	Six1-Eya2 blk	IL1B secr inh
Cc1nc2ccc(Cl)cn2c1P(=S)(N1CCOCC1)N1CCOCC1	7	-2%	15µM*	u	-11	27
Cc1nccc2c1[nH]c1ccc(Br)cc12	1	x	u	23µM*	-7	-19
O=C(Cc1cc(=O)oc2cc(O)ccc12)NN=Cc1ccc(N(CCCl)CCCl)cc1	u	x	u	u	-27	-23
COc1ccc(/C=C/C=C2C(=O)NC(=S)NC2=O)cc1	-2	x	3.3µM*	3.3µM*	-8	u
CC(=O)Nc1ccc(S(=O)(=O)N(C)CCOCc2ccccc2)cc1	15	7%	23µM*	18µM*	1	-13
COC(=O)C1=C(c2ccc(F)cc2OCc2ccccc2)C[C@@H]2CC[C@H]1N2C(=O)NCc1ccccc1Cl	-25	1%	u	u	-4	0
COC(=O)C1=C(c2ccc(F)cc2OCc2ccccc2)C[C@@H]2CC[C@H]1N2C(=O)NC1CC1	-22	1%	16µM*	u	6	-3
CCOc1cc2c(cc1OCC)-n1cccc1C(c1ccc(OC)c(O)c1)NC2 (centres undefined)	-23	x	u	18µM*	-14	u
CCN(CC)Cc1cc(Nc2ccnc3cc(Cl)ccc23)ccc1O	-22	16%[21 µM]	16µM*!	23µM*!	-6	-77*!
O=P(Nc1ccccc1)(Nc1ccccc1)Oc1ccc(Cl)cc1	6	2%	-37%	-17%	3	22
CN1C2CCC1CC(OC(=O)CCN1CCCC1)C2 (centres undefined)	5	-12%	-8%	-6%	-1	-4
COc1ccc(-n2c(/C=C\c3ccccc3F)nc3ccccc3c2=O)cc1OC	x	8%	23µM*	16µM*	x	x
COc1ccc(NC(=S)N2Cc3ccccc3-n3nncc3C2)c(OC)c1	3	x	u	12µM*	2	20
CC(=O)OC1N=C(c2ccccc2Cl)c2cc(Br)ccc2NC1=O (centres undefined)	1	9%	u	u	-4	-71*
COC(=O)Cn1cc(C(=O)c2ccccc2F)c2ccccc21	-3	-2%	-3%	-13%	6	17
CCc1nnc(NC(=O)CCc2nc(C3=CCN(C)CC3)no2)s1	9	12%	-9%	-17%	1	-54*
COc1cc(/C=C/c2nc3ccccc3c(=O)n2-c2ccc(Br)c(C)c2)ccc1O	x	8%	21µM*	16µM*	x	x
c1ccc(C2CN3CCC2CC3)cc1 (centres undefined)	5	1%	5%	-4%	6	0
Cc1cccc(OCC(=O)Nc2cc(-c3ccccc3F)nn2-c2ccccc2)c1	x	3%	u	u	x	x
CN(C)c1ccc(C=Cc2ccnc3c(O)cccc23)cc1	-29	x	u	13µM*	-13	64
CC(C)(C)NC[C@@H](O)COc1cccc2[nH]c(C#N)cc12	x	-1%[56.1 µM]	23%	-24%	x	x
